Laboratory results: PMC11006913
Substitutions are numbered along the chain they refer to.

Legend:
Test in all cases: PBM; 200 nM protein, PBS
Settings in all cases: dsDNA, one strand shown
[1] = molecular target: T1, VENTX (Homo sapiens, UniProt O95231 78-163, R121Q)
T1 sequence: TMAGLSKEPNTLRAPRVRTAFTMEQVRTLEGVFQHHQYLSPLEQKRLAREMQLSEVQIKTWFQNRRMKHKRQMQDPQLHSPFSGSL

[2] = molecular target: HOXA4 (Homo sapiens, UniProt Q00056 201-287, W262R)
[3] = molecular target: ALX4 (Homo sapiens, UniProt Q9H161 200-286)
Chain of ALX4 (Q9H161 200-286): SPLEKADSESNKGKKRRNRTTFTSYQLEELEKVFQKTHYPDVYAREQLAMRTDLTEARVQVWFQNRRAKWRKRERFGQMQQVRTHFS

[4] = molecular target: PRRX1 (Homo sapiens, UniProt P54821 80-166, F113S)
Chain of PRRX1 (Homo sapiens, UniProt P54821 80-166, F113S) (P54821 80-166 F113S): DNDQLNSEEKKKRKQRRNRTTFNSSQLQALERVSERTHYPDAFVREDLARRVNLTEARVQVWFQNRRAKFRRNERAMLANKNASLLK

[5] = molecular target: T2, VENTX (Homo sapiens, UniProt O95231 78-163, Y115F)
T2 sequence: T1 sequence with Y38F, Q44R

[6] = molecular target: HOXA2 (Homo sapiens, UniProt O43364 129-215, R185T)
Chain of HOXA2 (Homo sapiens, UniProt O43364 129-215, R185T) (O43364 129-215 R185T): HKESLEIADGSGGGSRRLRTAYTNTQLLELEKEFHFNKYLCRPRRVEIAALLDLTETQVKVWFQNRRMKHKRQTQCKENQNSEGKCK

[7] = molecular target: HOXA4 (Homo sapiens, UniProt Q00056 201-287, R217L)
Chain of HOXA4 (Homo sapiens, UniProt Q00056 201-287, R217L) (Q00056 201-287 R217L): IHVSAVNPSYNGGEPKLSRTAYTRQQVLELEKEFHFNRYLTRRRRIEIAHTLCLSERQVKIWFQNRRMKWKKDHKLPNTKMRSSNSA

[8] = molecular target: HOXB4 (Homo sapiens, UniProt P17483 148-234, V174I)
Chain of HOXB4 (P17483 148-234 V174I): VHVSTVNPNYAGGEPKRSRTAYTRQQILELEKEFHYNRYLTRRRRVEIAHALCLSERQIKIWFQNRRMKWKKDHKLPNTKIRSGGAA

[9] = molecular target: T3, PAX4 (Homo sapiens, UniProt O43316 9-242, R200Q)
T3 sequence: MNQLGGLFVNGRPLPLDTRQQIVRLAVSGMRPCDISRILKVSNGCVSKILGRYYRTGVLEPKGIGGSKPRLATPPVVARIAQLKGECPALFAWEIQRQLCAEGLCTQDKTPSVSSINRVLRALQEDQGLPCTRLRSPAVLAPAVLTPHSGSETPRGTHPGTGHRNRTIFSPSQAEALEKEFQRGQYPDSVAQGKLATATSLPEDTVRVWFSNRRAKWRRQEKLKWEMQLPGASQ

[10] = molecular target: HOXA2 (Homo sapiens, UniProt O43364 129-215, R185K)
Chain of HOXA2 (Homo sapiens, UniProt O43364 129-215, R185K) (O43364 129-215 R185K): as the sequence (O43364 129-215 R185T) above, with T57K counted along it

[11] = molecular target: HOXA4 (Homo sapiens, UniProt Q00056 201-287)
Chain of HOXA4 (Homo sapiens, UniProt Q00056 201-287) (Q00056 201-287): as the sequence (Q00056 201-287 R217L) above, with L17R counted along it

[12] = molecular target: MSX2 (Homo sapiens, UniProt P35548 130-214)
Chain of MSX2 (Homo sapiens, UniProt P35548 130-214) (P35548 130-214): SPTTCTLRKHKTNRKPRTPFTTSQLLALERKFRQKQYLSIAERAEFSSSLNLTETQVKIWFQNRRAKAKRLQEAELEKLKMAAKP

[13] = molecular target: MSX2 (Homo sapiens, UniProt P35548 130-214, F161Y)
Chain of MSX2 (Homo sapiens, UniProt P35548 130-214, F161Y) (P35548 130-214 F161Y): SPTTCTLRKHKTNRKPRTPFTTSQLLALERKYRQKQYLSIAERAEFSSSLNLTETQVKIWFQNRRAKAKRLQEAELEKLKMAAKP

[14] = molecular target: VAX1 (Homo sapiens, UniProt Q5SQQ9 86-172, T142I)
Chain of VAX1 (Homo sapiens, UniProt Q5SQQ9 86-172, T142I) (Q5SQQ9 86-172 T142I): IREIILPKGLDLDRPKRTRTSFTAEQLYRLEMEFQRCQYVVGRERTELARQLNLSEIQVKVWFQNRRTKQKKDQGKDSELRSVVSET

[15] = molecular target: HOXA4 (Homo sapiens, UniProt Q00056 201-287, W262F)
Chain of HOXA4 (Homo sapiens, UniProt Q00056 201-287, W262F) (Q00056 201-287 W262F): as the sequence (Q00056 201-287 R217L) above, with L17R, W62F counted along it

[16] = molecular target: PRRX1 (Homo sapiens, UniProt P54821 80-166)
Chain of PRRX1 (Homo sapiens, UniProt P54821 80-166) (P54821 80-166): as the sequence (P54821 80-166 F113S) above, with S34F counted along it

[17] = molecular target: VAX1 (Homo sapiens, UniProt Q5SQQ9 86-172, K157R)
Chain of VAX1 (Homo sapiens, UniProt Q5SQQ9 86-172, K157R) (Q5SQQ9 86-172 K157R): as the sequence (Q5SQQ9 86-172 T142I) above, with I57T, K72R counted along it

[18] = molecular target: HOXA7 (Homo sapiens, UniProt P31268 116-202)
Chain of HOXA7 (Homo sapiens, UniProt P31268 116-202) (P31268 116-202): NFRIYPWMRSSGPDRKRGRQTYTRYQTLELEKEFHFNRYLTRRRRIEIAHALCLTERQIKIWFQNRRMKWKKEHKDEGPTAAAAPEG

[19] = molecular target: HOXB6 (Homo sapiens, UniProt P17509 132-218, K202E)
Chain of HOXB6 (P17509 132-218 K202E): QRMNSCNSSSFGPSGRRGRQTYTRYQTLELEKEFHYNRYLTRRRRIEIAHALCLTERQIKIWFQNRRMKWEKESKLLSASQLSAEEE

[20] = molecular target: HOXA7 (Homo sapiens, UniProt P31268 116-202, W177C)
Chain of HOXA7 (Homo sapiens, UniProt P31268 116-202, W177C) (P31268 116-202 W177C): as the sequence (P31268 116-202) above, with W62C counted along it

Chain of HOXA4 (Homo sapiens, UniProt Q00056 201-287, W262R) (Q00056 201-287 W262R): as the sequence (Q00056 201-287 R217L) above, with L17R, W62R counted along it

Sequence	binding signal [1]	binding signal [2]	binding signal [3]	binding signal [4]	binding signal [5]	binding signal [6]	binding signal [7]	binding signal [8]	binding signal [9]	binding signal [10]	binding signal [11]	binding signal [12]	binding signal [13]	binding signal [14]	binding signal [15]	binding signal [16]	binding signal [17]	binding signal [18]	binding signal [19]	binding signal [20]
CTAATTGA	12.1 upbm affinity estimate (log intensity, higher = more binding, comparable within an allelic series)	10.5 upbm affinity estimate (log intensity, higher = more binding, comparable within an allelic series)	14.1 upbm affinity estimate (log intensity, higher = more binding, comparable within an allelic series)	11.1 upbm affinity estimate (log intensity, higher = more binding, comparable within an allelic series)	11.7 upbm affinity estimate (log intensity, higher = more binding, comparable within an allelic series)	13.3 upbm affinity estimate (log intensity, higher = more binding, comparable within an allelic series)	12 upbm affinity estimate (log intensity, higher = more binding, comparable within an allelic series)	14 upbm affinity estimate (log intensity, higher = more binding, comparable within an allelic series)	11.8 upbm affinity estimate (log intensity, higher = more binding, comparable within an allelic series)	13.4 upbm affinity estimate (log intensity, higher = more binding, comparable within an allelic series)	13.9 upbm affinity estimate (log intensity, higher = more binding, comparable within an allelic series)	13.9 upbm affinity estimate (log intensity, higher = more binding, comparable within an allelic series)	13.5 upbm affinity estimate (log intensity, higher = more binding, comparable within an allelic series)	13.2 upbm affinity estimate (log intensity, higher = more binding, comparable within an allelic series)	11.4 upbm affinity estimate (log intensity, higher = more binding, comparable within an allelic series)	13.5 upbm affinity estimate (log intensity, higher = more binding, comparable within an allelic series)	13.4 upbm affinity estimate (log intensity, higher = more binding, comparable within an allelic series)	–	–	–
CAATTAAC	12.2 upbm affinity estimate (log intensity, higher = more binding, comparable within an allelic series)	10.6 upbm affinity estimate (log intensity, higher = more binding, comparable within an allelic series)	14 upbm affinity estimate (log intensity, higher = more binding, comparable within an allelic series)	11.3 upbm affinity estimate (log intensity, higher = more binding, comparable within an allelic series)	11.9 upbm affinity estimate (log intensity, higher = more binding, comparable within an allelic series)	13.1 upbm affinity estimate (log intensity, higher = more binding, comparable within an allelic series)	12.4 upbm affinity estimate (log intensity, higher = more binding, comparable within an allelic series)	13.9 upbm affinity estimate (log intensity, higher = more binding, comparable within an allelic series)	12 upbm affinity estimate (log intensity, higher = more binding, comparable within an allelic series)	13.3 upbm affinity estimate (log intensity, higher = more binding, comparable within an allelic series)	13.9 upbm affinity estimate (log intensity, higher = more binding, comparable within an allelic series)	14 upbm affinity estimate (log intensity, higher = more binding, comparable within an allelic series)	13.6 upbm affinity estimate (log intensity, higher = more binding, comparable within an allelic series)	12.8 upbm affinity estimate (log intensity, higher = more binding, comparable within an allelic series)	11.6 upbm affinity estimate (log intensity, higher = more binding, comparable within an allelic series)	13.4 upbm affinity estimate (log intensity, higher = more binding, comparable within an allelic series)	13 upbm affinity estimate (log intensity, higher = more binding, comparable within an allelic series)	11.5 upbm affinity estimate (log intensity, higher = more binding, comparable within an allelic series)	9.99 upbm affinity estimate (log intensity, higher = more binding, comparable within an allelic series)	8.75 upbm affinity estimate (log intensity, higher = more binding, comparable within an allelic series)
GGCAGGCC	–	–	–	–	–	–	–	7.33 upbm affinity estimate (log intensity, higher = more binding, comparable within an allelic series)	9.21 upbm affinity estimate (log intensity, higher = more binding, comparable within an allelic series)	–	–	–	–	–	–	–	–	–	–	–
ACCAATTA	12.2 upbm affinity estimate (log intensity, higher = more binding, comparable within an allelic series)	–	14.2 upbm affinity estimate (log intensity, higher = more binding, comparable within an allelic series)	11.5 upbm affinity estimate (log intensity, higher = more binding, comparable within an allelic series)	11.8 upbm affinity estimate (log intensity, higher = more binding, comparable within an allelic series)	12.8 upbm affinity estimate (log intensity, higher = more binding, comparable within an allelic series)	–	13.6 upbm affinity estimate (log intensity, higher = more binding, comparable within an allelic series)	12.1 upbm affinity estimate (log intensity, higher = more binding, comparable within an allelic series)	13.2 upbm affinity estimate (log intensity, higher = more binding, comparable within an allelic series)	–	14.2 upbm affinity estimate (log intensity, higher = more binding, comparable within an allelic series)	13.8 upbm affinity estimate (log intensity, higher = more binding, comparable within an allelic series)	12.4 upbm affinity estimate (log intensity, higher = more binding, comparable within an allelic series)	–	13.6 upbm affinity estimate (log intensity, higher = more binding, comparable within an allelic series)	12.7 upbm affinity estimate (log intensity, higher = more binding, comparable within an allelic series)	11.2 upbm affinity estimate (log intensity, higher = more binding, comparable within an allelic series)	9.84 upbm affinity estimate (log intensity, higher = more binding, comparable within an allelic series)	8.84 upbm affinity estimate (log intensity, higher = more binding, comparable within an allelic series)
CAATTATC	11.7 upbm affinity estimate (log intensity, higher = more binding, comparable within an allelic series)	10.5 upbm affinity estimate (log intensity, higher = more binding, comparable within an allelic series)	13.8 upbm affinity estimate (log intensity, higher = more binding, comparable within an allelic series)	11.3 upbm affinity estimate (log intensity, higher = more binding, comparable within an allelic series)	–	12.4 upbm affinity estimate (log intensity, higher = more binding, comparable within an allelic series)	11.9 upbm affinity estimate (log intensity, higher = more binding, comparable within an allelic series)	13.6 upbm affinity estimate (log intensity, higher = more binding, comparable within an allelic series)	11.8 upbm affinity estimate (log intensity, higher = more binding, comparable within an allelic series)	13 upbm affinity estimate (log intensity, higher = more binding, comparable within an allelic series)	13.6 upbm affinity estimate (log intensity, higher = more binding, comparable within an allelic series)	13.9 upbm affinity estimate (log intensity, higher = more binding, comparable within an allelic series)	13.7 upbm affinity estimate (log intensity, higher = more binding, comparable within an allelic series)	–	11.2 upbm affinity estimate (log intensity, higher = more binding, comparable within an allelic series)	13.4 upbm affinity estimate (log intensity, higher = more binding, comparable within an allelic series)	–	11.2 upbm affinity estimate (log intensity, higher = more binding, comparable within an allelic series)	9.98 upbm affinity estimate (log intensity, higher = more binding, comparable within an allelic series)	8.91 upbm affinity estimate (log intensity, higher = more binding, comparable within an allelic series)
